According to PubChem BioAssay (NCI):
Compounds without any hit were thinned out: in the full panel of roughly 83,000, 20% have a hit.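 Assay: single dose, 48 h. Readout: percent growth (0 = no net growth; negative = cell death). Active: <10.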 Values without a mark were called inactive. Active and inactive are the calls of the source.

Columns and labels:
Test in all cases: NCI-60 one-dose screen, 48 h (100 = growth as untreated, 0 = no growth, -100 = all killed)
SR leukemia = conditions: 10 µM unless noted
RPMI-8226 leukemia = conditions: 10 µM unless noted
OVCAR-8 ovarian = conditions: 10 µM unless noted
OVCAR-5 ovarian = conditions: 10 µM unless noted
OVCAR-4 ovarian = conditions: 10 µM
IGROV1 ovarian = conditions: 10 µM unless noted
OVCAR-3 ovarian = conditions: 10 µM unless noted
HS 578T breast = conditions: 10 µM unless noted
NCI/ADR-RES ovarian = conditions: 10 µM unless noted
T-47D breast = conditions: 10 µM unless noted
MDA-MB-435 melanoma = conditions: 10 µM unless noted
SW-620 colon = conditions: 10 µM unless noted
MCF7 breast = conditions: 10 µM unless noted
HCT-116 colon = conditions: 10 µM unless noted
HCC-2998 colon = conditions: 10 µM unless noted
KM12 colon = conditions: 10 µM unless noted
BT-549 breast = conditions: 10 µM unless noted

| SMILES | growth (SR leukemia) | growth (RPMI-8226 leukemia) | growth (OVCAR-8 ovarian) | growth (OVCAR-5 ovarian) | growth (OVCAR-4 ovarian) | growth (IGROV1 ovarian) | growth (OVCAR-3 ovarian) | growth (HS 578T breast) | growth (NCI/ADR-RES ovarian) | growth (T-47D breast) | growth (MDA-MB-435 melanoma) | growth (SW-620 colon) | growth (MCF7 breast) | growth (HCT-116 colon) | growth (HCC-2998 colon) | growth (KM12 colon) | growth (BT-549 breast) |
| --- | --- | --- | --- | --- | --- | --- | --- | --- | --- | --- | --- | --- | --- | --- | --- | --- | --- |
| CCOC(=O)CCC[P+](c1ccccc1)(c1ccccc1)c1ccccc1 | 59.5% | 41.9% | 82.2% | 95.1% | 81.7% | 65.8% | 45.9% | 92.9% | 105% | 27.5% | 60.4% | 84.7% | 59.7% | 63.4% | 56.3% | 44.7% |  |
| Nc1nc(Cl)c2ncn(Cc3cc4c(cc3I)OCO4)c2n1 | 9.76% (active) | 34.8% | 60.7% | 72.8% | 79.7% | 83.2% | 41.9% | 81.2% | 58% | 30.9% |  | 18.3% |  | 16.7% | 76.4% | 9.48% (active) |  |
| COc1cc(NCc2ccccc2O)c2ncccc2c1 | 82.4% | 46.9% | 102% | 69.6% | 82.3% | 90.4% | 97.2% | 149% | 71.9% | 90.4% | 103% | 102% | 95.2% | 64% | 108% | 103% |  |
| CC(C)C1=NOC(=O)C1=Cc1cn(-c2ccccc2)nc1-c1ccc(Cl)cc1 | -22% (active) | -28.5% (active) | 79.2% | 99.1% | 98.2% | 79.6% | 86.2% | 77.4% | 91.7% | 74.6% | 76.4% | 61.4% |  | 50.4% | 72.5% | 91.7% |  |
| C#C[C@]1(O)CC[C@H]2[C@@H]3CC=C4c5nc(Nc6ccc(OC)cc6OC)sc5CC[C@]4(C)[C@H]3CC[C@@]21C | 5.67% (active) | -26.1% (active) | 59.4% | 51.7% | 44.7% | 43.2% | 26.4% | -12.7% (active) | 50.3% | 22.3% | -4.22% (active) | -12.8% (active) | 4.51% (active) | -21.1% (active) | 29.8% | -50.4% (active) | -16.7% (active) |
| Cc1ccc(-c2cc(-c3ccc(C)cc3)nc(N3CCN(CCNc4ccnc5cc(Cl)ccc45)CC3)n2)cc1 | -1.09% (active) | 19.4% | 25.4% | 79.4% | -59.4% (active) | 5.07% (active) | -53.6% (active) | -22.6% (active) | 6.51% (active) | 71.8% | 23.3% | -29.1% (active) | 15.5% | -3.1% (active) | 16.6% | 31.9% | 67.6% |
| COc1cc2c(c(OC)c1OC)-c1cc(I)c(O)cc1[C@@H](NC(C)=O)CC2 | 33.2% | 12.9% | 12.6% | 49.2% | 37.3% | -3.77% (active) | 17.5% | 76.4% | 25.4% | 69.5% |  | 31.4% | 12.5% | 11.9% | 20.8% | 15.1% | 3.61% (active) |
| C[n+]1c(-c2ccccc2)c2cc(N)ccc2c2ccccc21 | 21.9% | 17.7% | 34% | 107% | 29.8% | 23.6% | 69.7% | 27.1% | 100% | 11.9% | 31.5% | 40.5% | 13% | 30.4% | 40.5% | 19.1% | 0.585% (active) |
| N=C(N)c1ccc(-c2ccc(-c3ccc(-c4cccs4)s3)s2)cc1F | 18.6% | 49.4% | 102% | 75.8% | 90.5% | 93.5% | 91.4% | 101% | 102% | 87.7% | 94.1% | 91.5% | 64.9% | 83.6% | 69% | 100% |  |
| CC(C)CCSc1nc(N)nc2nc[nH]c12 | 89.8% | 94.6% | 94.1% | 107% | 112% | 79.9% | 103% | 122% | 104% | 89.1% | 116% | 113% |  | 92.9% | 101% | 92.6% | 140% |
| CCOC(=O)c1c[nH]n2c(=S)ncnc12 | 107% | 107% | 104% | 103% | 101% | 121% | 99.5% | 118% | 99.1% | 98.7% |  | 112% | 96.3% | 101% | 112% | 99.9% | 108% |
| Cc1ccc(S(=O)(=O)Oc2ccc(Br)cc2Br)cc1 | 22% | 73.3% | 95.1% | 89.5% | 72.4% | 73.3% | 86.9% | 87.7% | 62.3% | 70.7% | -46% (active) | 58.6% | 75.7% | 49.3% | 78.3% | 45.9% |  |
| CC(C)(C)c1cc(C(=O)Nc2ccc(C(=O)NCCN)cc2)cc(C(C)(C)C)c1 | -40.4% (active) | 15.6% | 72.2% | 49.3% | 62.3% | 52.9% | 54.6% | 81.7% | 92.4% | 27.3% | -49.5% (active) | 1.34% (active) | 3.31% (active) | 12.8% | 1.78% (active) | 12.9% | 87.6% |
| CCCCCn1c(C)cc(/C=C\c2ccc3cc(C)ccc3[n+]2C)c1C | 9.57% (active) | -43.5% (active) | -69.5% (active) | 12% | -8.22% (active) | -84% (active) | -72.7% (active) | -24.4% (active) | 59.1% | -49.1% (active) | -90.2% (active) | -35.9% (active) | -18.2% (active) | -34.4% (active) | -70.1% (active) | -72.4% (active) | -29.9% (active) |
| O=C1COCCN1c1ccc(Nc2nc(Cl)nc(N3CCOCC3)n2)cc1 | 88.9% | 98.9% | 97.9% | 88.3% | 102% | 103% | 103% | 104% | 97.6% | 88.5% | 99.5% | 105% |  | 101% | 89.1% | 93.8% | 97.1% |
| COc1cc(-c2cc(-c3ccc(Nc4ncnc5cc(Cl)ccc45)cc3)nc(N3CCCCC3)n2)cc(OC)c1OC | 90.9% | 109% | 88.9% | 96.1% | 106% | 90.5% | 107% | 98.7% | 104% | 91.3% | 106% | 97.7% | 86.6% | 103% | 114% | 97.8% | 84% |
| CCn1cc(-c2cc(-c3ccc(Cl)cc3)nc(N)n2)c(-c2ccc(Br)cc2)n1 | 69.7% | 66.2% | 84.9% | 68.7% | 82.2% | 68.1% | 88.5% | 96.7% | 80.3% | 48.1% |  | 99.7% | 72.2% | 66.3% | 92.9% | 77.7% |  |
| CCNC(=O)N1CCc2c(Cl)c3c(c(OC)c2[C@@H]1[C@H]1OCc2c1ccc(OC)c2OC)OCCO3 | 18.3% | 17.3% | 30.7% | 38.1% | 57.6% | 29.1% | -5.71% (active) | 14.5% | 1.11% (active) | 20.5% |  | 17.5% | 16.1% | 18.2% | 61.1% | 18.7% | 55.9% |
| CCN1c2ccccc2C(Cl)(c2ccc(N(C)C)cc2)c2ccccc21 | 22.6% | -28.8% (active) | 17.9% | 107% | 75.2% | -20.3% (active) | 23.2% | 102% | 85.8% | 54.9% | 23.3% | 12.2% | 76.2% | 17.5% | 78% | 21.9% |  |
